In assay [1] the target is human Peroxisome Proliferator-activated Receptor delta (PPARd), PPARD (gene 5467) (UniProt Q03181). The experiment in a line: ATG_PPARd_TRANS: Attagene TRANS-FACTORIAL HepG2 Assay for human Peroxisome Proliferator-activated Receptor delta (PPARd) (AID 2283002). In outline:
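Measured quantity: GAL4-UAS reporter transcript induction in HepG2 after 24 h chemical dosing, with NR-Gal4 chimeras supplied by transient transfection. Detection by RT-PCR and capillary electrophoresis; upward fit against DMSO.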

Assay [2] deals with Peroxisome proliferator-activated receptor gamma (Homo sapiens) (UniProt P37231). In words: ATG_PPARg_TRANS: Attagene TRANS-FACTORIAL HepG2 Assay for human Peroxisome Proliferator-activated Receptor-gamma (PPARg) (AID 2283007). A digest of the protocol: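 Endpoint reflects upward reporter mRNA change versus DMSO controls. Setup: transiently transfected HepG2, GAL4-UAS reporters driven by chimeric NR-Gal4, 24 h incubation, RT-PCR with capillary electrophoresis read-out.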

The target of assay [3] is Nuclear receptor subfamily 1 group I member 2 (Homo sapiens) (UniProt O75469). The experiment in a line: ATG_PXR_TRANS: Attagene TRANS-FACTORIAL HepG2 Assay for human Pregnane X Receptor (PXR) (AID 2283008). In outline: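 HepG2 cells transiently transfected with multiple reporter units, here a PXR-GAL4 chimera driving a GAL4-UAS reporter; 24 h compound exposure. Reporter mRNA measured by RT-PCR, FAM labelling and capillary electrophoresis; gain of signal fitted against DMSO baseline.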

Assay [4] deals with Retinoic acid receptor RXR-alpha (Homo sapiens) (UniProt P19793). The experiment in a line: ATG_RXRa_TRANS: Attagene TRANS-FACTORIAL HepG2 Assay for human Retinoid X Receptor alpha (RXRa) (AID 2283012). A digest of the protocol: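 HepG2 cells transiently transfected with GAL4-UAS reporter units and chimeric RXRa-Gal4 protein, treated 24 h. Reporter mRNA measured by RT-PCR, fluorescent labelling, HpaI digestion and capillary electrophoresis. Induction fitted against DMSO.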

In assay [5] the target is human RAR-related Orphan Receptor beta (RORb), RORB (gene 6096) (UniProt Q92753). In words: ATG_RORb_TRANS: Attagene TRANS-FACTORIAL HepG2 Assay for human RAR-related Orphan Receptor beta (RORb) (AID 2283010). In outline:
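HepG2 cells transiently transfected with GAL4-UAS reporter units expressing chimeric NR-Gal4 protein; reporter mRNA measured 24 h after dosing by RT-PCR, 6-FAM labelling and capillary electrophoresis. Gain-of-signal fitted relative to DMSO baseline.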

The target of assay [6] is human Thyroid Receptor alpha (THRa1), THRA (gene 7067) (UniProt P10827). The experiment in a line: ATG_THRa1_TRANS: Attagene TRANS-FACTORIAL HepG2 Assay for human Thyroid Receptor alpha (THRa1) (AID 2283014). A digest of the protocol: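 First, HepG2 cells receive multiple GAL4-UAS reporter units and the chimeric receptor. They are then dosed for 24 h, after which RNA is reverse-transcribed, amplified, labelled, HpaI-cut and sized by capillary electrophoresis; gain relative to DMSO is scored.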

For assay [7], the target named is human Retinoid X Receptor beta (RXRb), RXRB (gene 6257) (UniProt P28702). The experiment in a line: ATG_RXRb_TRANS: Attagene TRANS-FACTORIAL HepG2 Assay for human Retinoid X Receptor beta (RXRb) (AID 2283013). In outline:
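HepG2 cells were transiently transfected with multiplexed GAL4-UAS reporters and a chimeric RXRb-Gal4 construct, then exposed for 24 h. Reporter mRNA was quantified by RT-PCR, FAM labeling, HpaI digestion and capillary electrophoresis; gain of signal was scored against DMSO.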

Read-out in assay [8]: Intercellular Adhesion Molecule 1 (ICAM1), ICAM1 (gene 3383)
In words: BSK_3C_ICAM1: BioMAP Diversity Plus: 3C Assay for Intercellular Adhesion Molecule 1 (ICAM1) Biomarker Activity (AID 2283003; active means hit-call score of the fitted dose curve at least 0.9, where 1 is the maximum; inactive means score below 0.9). The conditions noted are these: primary human endothelial cells (HUVEC); actives raise or lower the signal. In outline:
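HUVEC primary cells stimulated under 3C conditions; ICAM1 measured by ELISA 24 h after compound dosing. Curves fitted bidirectionally against the DMSO baseline. Overt cytotoxicity checked by SRB staining of parallel cultures.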

Assay [9] is described as follows: BSK_3C_Proliferation: Cell Proliferation Assessment in the BioMAP Diversity Plus: 3C Assay (AID 2283006; active means hit-call score of the fitted dose curve at least 0.9, where 1 is the maximum; inactive means score below 0.9;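 on AC50: potency may reflect either rise or fall in cell number versus DMSO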). The note with it: primary human endothelial cells (HUVEC). A digest of the protocol: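 Subconfluent HUVEC (3C system) cultured with chemical; relative cell number read at 48 h by sulforhodamine B total-protein staining (0.1% SRB after 10% TCA fixation, 560 nm). Bidirectional fit relative to DMSO.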

The target of assay [10] is human RAR-related Orphan Receptor gamma (RORg), RORC (gene 6097) (UniProt P51449). In words: ATG_RORg_TRANS: Attagene TRANS-FACTORIAL HepG2 Assay for human RAR-related Orphan Receptor gamma (RORg) (AID 2283011). In outline:
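Activity is scored as increase in GAL4-UAS reporter mRNA over DMSO, detected by fluorescent RT-PCR and capillary electrophoresis in HepG2 cells transiently expressing a RORg-Gal4 chimera, 24 h after dosing.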

Read-out in assay [11]: E-selectin (Homo sapiens) (UniProt P16581)
In words: BSK_3C_Eselectin: BioMAP Diversity Plus: 3C Assay for Eselectin Biomarker Activity (AID 2283015; active means hit-call score of the fitted dose curve at least 0.9, where 1 is the maximum; inactive means score below 0.9;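 further: cell surface E-selectin protein quantified by ELISA 24 h after dosing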). The note with it: primary human endothelial cells (HUVEC); actives raise or lower the signal. In outline:
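Human vascular endothelium from umbilical vein is exposed to test chemicals for 24 h. E-selectin levels are read by ELISA and compared with DMSO controls.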

Read-out in assay [12]: Interleukin-1 alpha (IL1a), IL1A (gene 3552)
The experiment in a line: BSK_BE3C_IL1a: BioMAP Diversity Plus: BE3C Assay for Interleukin-1 alpha (IL1a) Biomarker Activity (AID 2283016; active means hit-call score of the fitted dose curve at least 0.9, where 1 is the maximum; inactive means score below 0.9). The conditions noted are these: primary human bronchial epithelial cells; actives raise or lower the signal. In outline: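 Human primary bronchial epithelial cells, 24 h chemical exposure; IL-1a quantified by ELISA, fitted bidirectionally against DMSO. Cytotoxicity assessed in parallel by SRB total-protein staining at the time of measurement.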

Read-out in assay [13]: Monocyte Chemoattractant Protein-1 (MCP1), CCL2 (gene 6347)
The experiment in a line: BSK_3C_MCP1: BioMAP Diversity Plus: 3C Assay for Monocyte Chemoattractant Protein-1 (MCP1) Biomarker Activity (AID 2283017; active means hit-call score of the fitted dose curve at least 0.9, where 1 is the maximum; inactive means score below 0.9). The note with it: primary human endothelial cells (HUVEC); actives raise or lower the signal. A digest of the protocol: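 Endothelial cells from human umbilical vein are dosed with chemical, cultured 24 h, then assayed for MCP-1 by ELISA; both increases and decreases are modelled against DMSO controls.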

Read-out in assay [14]: Monocyte Chemoattractant Protein-1 (MCP1), CCL2 (gene 6347)
The experiment in a line: BSK_4H_MCP1: BioMAP Diversity Plus: 4H Assay for Monocyte Chemoattractant Protein-1 (MCP1) Biomarker Activity (AID 2283018; active means hit-call score of the fitted dose curve at least 0.9, where 1 is the maximum; inactive means score below 0.9). The conditions noted are these: primary human endothelial cells (HUVEC); actives raise or lower the signal. A digest of the protocol: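 Human umbilical vein endothelial cells (4H system) exposed to chemicals for 24 h in 96-well format. MCP-1 measured by ELISA; bidirectional fitting against DMSO, with SRB total-protein staining in parallel cultures for cytotoxicity.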

Read-out in assay [15]: Human Leukocyte Antigen - DR isotype (HLADR), HLA-DRA (gene 3122)
The experiment in a line: BSK_3C_HLADR: BioMAP Diversity Plus: 3C Assay for Human Leukocyte Antigen - DR isotype (HLADR) Biomarker Activity (AID 2283019; active means hit-call score of the fitted dose curve at least 0.9, where 1 is the maximum; inactive means score below 0.9;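 further: ELISA of cell-surface HLA-DR on HUVEC 24 h after dosing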). The note with it: primary human endothelial cells (HUVEC); actives raise or lower the signal. In outline:
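Endothelial cells from human umbilical vein are treated with test chemical; after 24 h, HLA-DR levels are measured by ELISA. Data are fitted in both directions using DMSO as the baseline.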

Read-out in assay [16]: Interleukin-8 (IL8), CXCL8 (gene 3576)
The experiment in a line: BSK_3C_IL8: BioMAP Diversity Plus: 3C Assay for Interleukin-8 (IL8) Biomarker Activity (AID 2283020; active means hit-call score of the fitted dose curve at least 0.9, where 1 is the maximum; inactive means score below 0.9). The note with it: primary human endothelial cells (HUVEC); actives raise or lower the signal. A digest of the protocol: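 Primary human umbilical vein endothelial cells were dosed for 24 h. IL-8 was quantified by ELISA and fitted bidirectionally against DMSO. Cytotoxicity was assessed in parallel cultures by SRB staining at 560 nm.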

Assay [17] has as its target human Retinoic Acid Receptor beta (RARb), RARB (gene 5915) (UniProt P10826). In words: ATG_RARb_TRANS: Attagene TRANS-FACTORIAL HepG2 Assay for human Retinoic Acid Receptor beta (AID 2283004). A digest of the protocol: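 HepG2, transient MRTU transfection, NR–Gal4 chimera, 24 h treatment; RT-PCR plus CE fluorescence detection of reporter mRNA; gain of signal vs DMSO.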

The target in assay [18] is Retinoic acid receptor alpha (Homo sapiens) (UniProt P10276). In words: ATG_RARa_TRANS: Attagene TRANS-FACTORIAL HepG2 Assay for human Retinoic Acid Receptor alpha (RARa) (AID 2283005). In outline:
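HepG2 cells transiently transfected with multiple reporter units expressing chimeric RARα-GAL4 fusion, with GAL4-UAS-driven reporters. After 24 h compound exposure, reporter mRNA induction quantified by RT-PCR and capillary electrophoresis with fluorescent labeling; gain-of-signal fitted relative to DMSO control.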

Assay [19] concerns the target human Retinoic Acid Receptor gamma (RARg), RARG (gene 5916) (UniProt P13631). The experiment in a line: ATG_RARg_TRANS: Attagene TRANS-FACTORIAL HepG2 Assay for human Retinoic Acid Receptor gamma (RARg) (AID 2283009). In outline: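 HepG2 transiently transfected with GAL4-UAS reporter units and chimeric NR-Gal4 constructs; 24 h compound exposure. Reporter mRNA quantified by RT-PCR, FAM labeling, HpaI digestion and capillary electrophoresis; gain-of-signal versus DMSO.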

Records with an inconclusive call do not appear. Active and inactive are the calls of the source. How the source made its calls, unless noted: active means hit-call score of the fitted dose curve at least 0.9, where 1 is the maximum; inconclusive means response in the unintended direction; inactive means score below 0.9.

Sequence of human RAR-related Orphan Receptor beta (RORb), RORB (gene 6096) (Q92753 whole entry, looked up, the tested form may be a part): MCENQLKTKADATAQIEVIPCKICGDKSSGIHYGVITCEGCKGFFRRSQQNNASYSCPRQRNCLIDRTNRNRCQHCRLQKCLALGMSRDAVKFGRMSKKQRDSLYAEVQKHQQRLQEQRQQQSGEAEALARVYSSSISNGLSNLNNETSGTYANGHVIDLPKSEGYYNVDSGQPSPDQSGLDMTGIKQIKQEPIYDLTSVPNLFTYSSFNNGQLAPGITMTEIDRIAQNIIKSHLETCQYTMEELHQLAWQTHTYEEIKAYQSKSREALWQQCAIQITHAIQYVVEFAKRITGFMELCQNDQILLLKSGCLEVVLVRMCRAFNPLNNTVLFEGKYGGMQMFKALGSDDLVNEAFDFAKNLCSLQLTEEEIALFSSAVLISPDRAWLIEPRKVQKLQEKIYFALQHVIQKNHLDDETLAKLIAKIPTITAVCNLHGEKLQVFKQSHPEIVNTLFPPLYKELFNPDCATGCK
Sequence of human Peroxisome Proliferator-activated Receptor delta (PPARd), PPARD (gene 5467) (Q03181 whole entry, looked up, the tested form may be a part): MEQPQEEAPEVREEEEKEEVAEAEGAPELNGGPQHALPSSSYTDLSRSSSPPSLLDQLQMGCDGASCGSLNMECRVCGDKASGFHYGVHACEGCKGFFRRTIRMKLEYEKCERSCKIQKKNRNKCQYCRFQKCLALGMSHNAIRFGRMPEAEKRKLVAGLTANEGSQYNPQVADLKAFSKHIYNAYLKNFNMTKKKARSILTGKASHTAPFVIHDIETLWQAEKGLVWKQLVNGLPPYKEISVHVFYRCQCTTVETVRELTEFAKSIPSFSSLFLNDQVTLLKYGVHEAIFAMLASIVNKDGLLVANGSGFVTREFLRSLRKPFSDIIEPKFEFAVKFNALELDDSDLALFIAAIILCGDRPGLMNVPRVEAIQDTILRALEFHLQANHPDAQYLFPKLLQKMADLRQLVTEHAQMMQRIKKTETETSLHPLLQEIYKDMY
Sequence of human Thyroid Receptor alpha (THRa1), THRA (gene 7067) (P10827 whole entry, looked up, the tested form may be a part): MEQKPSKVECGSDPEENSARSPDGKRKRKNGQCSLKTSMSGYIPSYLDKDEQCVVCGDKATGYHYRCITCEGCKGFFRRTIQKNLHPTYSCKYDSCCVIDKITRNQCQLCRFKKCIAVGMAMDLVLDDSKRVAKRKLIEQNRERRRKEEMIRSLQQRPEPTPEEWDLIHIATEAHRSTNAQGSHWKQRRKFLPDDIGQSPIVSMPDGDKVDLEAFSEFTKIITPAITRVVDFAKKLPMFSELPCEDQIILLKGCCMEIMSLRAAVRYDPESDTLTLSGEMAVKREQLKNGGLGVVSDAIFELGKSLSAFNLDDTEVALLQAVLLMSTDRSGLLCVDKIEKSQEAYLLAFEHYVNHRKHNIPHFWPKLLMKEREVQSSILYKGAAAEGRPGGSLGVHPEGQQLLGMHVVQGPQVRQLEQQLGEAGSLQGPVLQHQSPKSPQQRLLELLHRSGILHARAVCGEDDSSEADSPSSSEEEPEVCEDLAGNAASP
Sequence of Peroxisome proliferator-activated receptor gamma (Homo sapiens) (P37231 whole entry, looked up, the tested form may be a part): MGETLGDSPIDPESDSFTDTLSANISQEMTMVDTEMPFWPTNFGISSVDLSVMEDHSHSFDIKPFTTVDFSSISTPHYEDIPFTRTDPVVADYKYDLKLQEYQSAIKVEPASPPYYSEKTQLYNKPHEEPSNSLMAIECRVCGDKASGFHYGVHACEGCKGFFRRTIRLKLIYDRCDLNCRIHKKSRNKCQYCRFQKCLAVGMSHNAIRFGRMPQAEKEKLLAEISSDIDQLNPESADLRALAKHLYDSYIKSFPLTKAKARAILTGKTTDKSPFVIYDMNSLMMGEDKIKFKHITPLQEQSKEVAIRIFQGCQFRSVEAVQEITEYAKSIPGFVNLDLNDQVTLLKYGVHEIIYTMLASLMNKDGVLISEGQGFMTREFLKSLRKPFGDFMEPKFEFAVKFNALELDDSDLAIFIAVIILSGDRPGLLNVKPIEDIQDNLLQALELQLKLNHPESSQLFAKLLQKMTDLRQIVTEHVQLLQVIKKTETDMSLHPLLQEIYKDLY
Sequence of Nuclear receptor subfamily 1 group I member 2 (Homo sapiens) (O75469 whole entry, looked up, the tested form may be a part): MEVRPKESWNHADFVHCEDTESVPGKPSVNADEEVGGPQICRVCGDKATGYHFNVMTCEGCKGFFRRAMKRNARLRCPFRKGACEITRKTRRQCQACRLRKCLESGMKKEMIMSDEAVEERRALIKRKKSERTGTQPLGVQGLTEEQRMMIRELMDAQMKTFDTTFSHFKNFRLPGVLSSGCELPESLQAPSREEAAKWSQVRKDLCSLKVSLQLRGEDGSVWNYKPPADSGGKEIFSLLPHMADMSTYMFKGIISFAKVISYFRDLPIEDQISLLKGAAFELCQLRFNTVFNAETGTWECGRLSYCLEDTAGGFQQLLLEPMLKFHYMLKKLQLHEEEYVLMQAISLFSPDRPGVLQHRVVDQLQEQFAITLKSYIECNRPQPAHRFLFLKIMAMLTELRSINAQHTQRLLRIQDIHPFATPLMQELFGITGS
Sequence of human Retinoid X Receptor beta (RXRb), RXRB (gene 6257) (P28702 whole entry, looked up, the tested form may be a part): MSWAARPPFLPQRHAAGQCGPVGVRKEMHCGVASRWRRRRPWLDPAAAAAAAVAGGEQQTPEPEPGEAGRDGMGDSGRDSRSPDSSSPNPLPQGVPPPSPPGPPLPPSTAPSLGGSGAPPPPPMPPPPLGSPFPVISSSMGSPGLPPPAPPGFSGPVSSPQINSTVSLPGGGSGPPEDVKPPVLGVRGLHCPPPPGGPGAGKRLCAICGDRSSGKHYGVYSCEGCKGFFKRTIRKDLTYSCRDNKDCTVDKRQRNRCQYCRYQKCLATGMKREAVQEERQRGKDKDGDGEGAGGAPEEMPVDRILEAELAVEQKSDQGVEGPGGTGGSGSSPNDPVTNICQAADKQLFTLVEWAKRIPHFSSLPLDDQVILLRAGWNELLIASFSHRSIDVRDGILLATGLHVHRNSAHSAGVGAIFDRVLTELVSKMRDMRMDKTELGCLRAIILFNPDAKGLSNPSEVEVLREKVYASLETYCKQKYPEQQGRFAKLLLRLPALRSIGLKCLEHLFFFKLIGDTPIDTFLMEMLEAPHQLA
Sequence of E-selectin (Homo sapiens) (P16581 whole entry, looked up): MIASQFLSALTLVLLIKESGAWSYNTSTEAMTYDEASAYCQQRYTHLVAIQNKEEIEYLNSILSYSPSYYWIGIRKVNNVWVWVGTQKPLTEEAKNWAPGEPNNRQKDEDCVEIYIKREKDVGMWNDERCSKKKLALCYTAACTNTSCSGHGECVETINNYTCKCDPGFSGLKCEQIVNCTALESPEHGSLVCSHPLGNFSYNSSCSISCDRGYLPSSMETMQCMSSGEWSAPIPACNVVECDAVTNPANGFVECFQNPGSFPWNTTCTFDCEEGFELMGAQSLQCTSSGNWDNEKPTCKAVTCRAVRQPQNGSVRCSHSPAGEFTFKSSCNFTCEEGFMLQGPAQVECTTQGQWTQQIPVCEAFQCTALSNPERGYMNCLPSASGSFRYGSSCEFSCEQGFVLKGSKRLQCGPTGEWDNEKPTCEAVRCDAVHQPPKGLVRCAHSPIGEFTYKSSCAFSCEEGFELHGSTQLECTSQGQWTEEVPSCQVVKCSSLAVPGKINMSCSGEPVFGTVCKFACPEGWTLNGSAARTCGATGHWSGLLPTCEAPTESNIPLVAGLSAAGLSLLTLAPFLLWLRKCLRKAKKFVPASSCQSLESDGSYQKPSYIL
Sequence of Retinoic acid receptor RXR-alpha (Homo sapiens) (P19793 whole entry, looked up, the tested form may be a part): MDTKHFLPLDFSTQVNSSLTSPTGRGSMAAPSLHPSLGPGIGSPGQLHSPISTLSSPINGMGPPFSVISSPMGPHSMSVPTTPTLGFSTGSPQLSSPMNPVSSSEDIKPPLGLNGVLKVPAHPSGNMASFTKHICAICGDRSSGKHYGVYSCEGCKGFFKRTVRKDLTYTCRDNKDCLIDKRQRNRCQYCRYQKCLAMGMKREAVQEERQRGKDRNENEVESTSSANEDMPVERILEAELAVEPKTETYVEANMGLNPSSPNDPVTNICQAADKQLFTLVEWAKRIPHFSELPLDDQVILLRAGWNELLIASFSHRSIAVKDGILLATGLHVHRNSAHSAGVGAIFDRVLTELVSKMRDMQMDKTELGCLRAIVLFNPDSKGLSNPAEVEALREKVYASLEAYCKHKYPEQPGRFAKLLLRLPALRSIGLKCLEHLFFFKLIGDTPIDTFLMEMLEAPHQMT
Sequence of human RAR-related Orphan Receptor gamma (RORg), RORC (gene 6097) (P51449 whole entry, looked up, the tested form may be a part): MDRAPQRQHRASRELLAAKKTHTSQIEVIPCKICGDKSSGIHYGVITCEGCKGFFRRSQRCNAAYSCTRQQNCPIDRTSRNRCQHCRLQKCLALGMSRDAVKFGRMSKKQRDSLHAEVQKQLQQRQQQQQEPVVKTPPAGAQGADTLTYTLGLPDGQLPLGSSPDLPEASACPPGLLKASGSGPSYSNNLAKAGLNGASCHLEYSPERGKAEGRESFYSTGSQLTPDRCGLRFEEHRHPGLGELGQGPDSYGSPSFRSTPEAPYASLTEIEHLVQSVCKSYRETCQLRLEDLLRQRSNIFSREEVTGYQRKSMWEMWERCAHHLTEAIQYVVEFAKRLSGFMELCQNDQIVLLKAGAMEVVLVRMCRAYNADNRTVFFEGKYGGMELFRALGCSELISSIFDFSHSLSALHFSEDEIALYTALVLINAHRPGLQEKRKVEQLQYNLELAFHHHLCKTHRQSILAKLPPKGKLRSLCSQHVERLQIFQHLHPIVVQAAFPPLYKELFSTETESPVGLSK
Sequence of human Retinoic Acid Receptor beta (RARb), RARB (gene 5915) (P10826 whole entry, looked up, the tested form may be a part): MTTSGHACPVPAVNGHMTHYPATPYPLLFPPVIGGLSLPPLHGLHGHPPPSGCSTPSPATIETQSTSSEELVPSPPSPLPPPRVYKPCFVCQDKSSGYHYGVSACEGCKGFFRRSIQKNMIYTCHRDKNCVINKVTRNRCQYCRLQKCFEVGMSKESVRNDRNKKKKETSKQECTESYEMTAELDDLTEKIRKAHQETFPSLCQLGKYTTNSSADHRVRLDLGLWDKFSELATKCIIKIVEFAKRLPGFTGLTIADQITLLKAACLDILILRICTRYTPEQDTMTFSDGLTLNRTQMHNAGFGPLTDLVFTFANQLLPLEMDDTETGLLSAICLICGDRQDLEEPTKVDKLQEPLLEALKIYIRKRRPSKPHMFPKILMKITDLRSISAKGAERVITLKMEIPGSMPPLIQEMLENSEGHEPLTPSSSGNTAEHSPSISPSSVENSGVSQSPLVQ

One may read the AC50 as the concentration giving half of the maximal activity seen. Consider `CCN(CC)c1ccc2c(-c3ccccc3C(=O)O)c3ccc(=[N+](CC)CC)cc-3oc2c1`, for which the compound was called inactive in assay [1] and in [4]. Moreover, the values for the AC50 in assay [2] and in assay [3] were 30.4 µM (active) and 0.335 µM (active), respectively.
With `Nc1cccc(S(=O)(=O)c2cccc(N)c2)c1`, the compound was called inactive in assay [1], in assay [2], in [3], in [5], in assay [4] and in assay [6].
For the compound `COc1ccc(Nc2ccccc2)c(C)c1`, the call in [1], in assay [4] and in assay [6] was inactive. The concentration at half-maximal activity (AC50) in assay [2] was 31.5 µM (active); in [3], 11.1 µM (active); in [7] it was 33.1 µM (active).
On to `Cc1ccc(C=O)s1`, for which the compound was called inactive in assay [1], in assay [3], in assay [5], in assay [4] and in assay [6]. Moreover, the AC50 in [2] is 32.8 µM (active).
Regarding `O=C=NC1CCC(CC2CCC(N=C=O)CC2)CC1` (stereo not drawn), the compound was classed as inactive in [1], in [8], in [3], in assay [10], in [4] and in [7]. For the same compound, the outcome in assay [11], in assay [12], in [13], in [14], in assay [15] and in assay [16] was inactive. Also, the AC50 in [9] is 23.2 µM (active).
Regarding `O=[N+]([O-])c1ccc(Nc2ccc(Nc3ccccc3)c(S(=O)(=O)O)c2)c([N+](=O)[O-])c1`, the compound was called inactive in [1], in assay [5] and in assay [4]. Besides, the AC50 was 17.9 µM (active) in [2] and 22.9 µM (active) in assay [3].
On to `O=Cc1ccc(F)cc1`, for which the compound was called inactive in assay [1], in assay [2], in [3], in assay [5], in assay [10] and in [4]. Besides, the compound was classed as inactive in assay [7].
Regarding `CN1[C@@H]2CC(OC(=O)[C@H](CO)c3ccccc3)C[C@H]1[C@@H]1O[C@@H]12` (stereo partly drawn), the compound was called inactive in [1], in [2], in [3], in [5], in [10] and in assay [4]. For the same compound, the outcome in assay [6] was inactive. Also, the AC50 in assay [7] was 160 µM (active).
In the case of `CCCOCC(C)O` (stereo not drawn), the call in assay [1], in assay [2], in assay [3], in [5], in [4] and in [7] was inactive. The compound was called inactive in [6].
Turning to `CC(=O)OCCC(C)CC(C)(C)C` (stereo not drawn), the compound was called inactive in assay [1], in assay [8], in assay [9], in assay [3], in assay [5] and in assay [4]. For the same compound, the outcome in assay [7], in [6], in assay [11], in assay [12], in [13] and in assay [14] was inactive. The result in assay [15] and in assay [16] was inactive.
For `Cc1c(Cl)c(=O)oc2cc(O)ccc12`, the compound was called inactive in [1], in [3], in assay [4], in [7] and in [6]. Besides, in assay [2], the AC50 is 100 µM (active).
Consider `CC1CC(OC(=O)c2ccccc2O)CC(C)(C)C1` (stereo not drawn), for which the outcome in assay [1], in assay [17], in [18], in assay [2], in assay [3] and in assay [19] was inactive. Also, the call in assay [10] and in [6] was inactive.
As to `CC(=O)C(C)=O`, the compound was classed as inactive in [1], in assay [3] and in assay [4].

For the origin of these results see PubChem BioAssay (EPA / NIEHS).
